# NS1 inh – inhibitors of influenza NS1 protein function; Potency, µM (titrated, usually from 46.1 µM), inactives show top-dose activity, positive = more growth; 270,000 compounds, 0.4% hits; calls by dose curve; also: potency is read from the fitted curve at half-maximal effect; actives are rising curves; nearly all actives have a fitted effect of over 50% in size
#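 OD600 was taken as the measure of yeast growth restored by compound in an NS1-expressing S. cerevisiae strain. Cells had been washed out of glucose medium and diluted 1:100 into galactose -URA medium, pH 6.0.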
# Pf growth 48h – P. falciparum growth inhibition at 48 hours (one generation). AID 504832. Potency, µM (doses to about 28.7 µM), for the others: top-dose activity change, negative = inhibition, usual class: inhibitors. P. falciparum luciferase growth in erythrocytes, 48 h. 310,000 compounds, 5.9% hits; also: potency is read from the fitted curve at half-maximal effect; % is scaled to controls: 0 for no effect and ±100 for the full control effect
#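 Erythrocytes infected with P. falciparum carrying an integrated firefly luciferase reporter (2% hematocrit, 0.1% parasitemia final) were exposed to compounds in RPMI 1640 with 0.5% Albumax at 37 C, 5% CO2. Growth inhibition was scored as reduced luminescence.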
# Cycloheximide cs – affects cycloheximide protein synthesis inhibition readout, counter-screen. 300,000 compounds, 12% hits. cell reporter, cycloheximide protein synthesis inhibition counterscreen. AID 2314. max response, %; in the data active = max response mostly above about 13%, no sharp cut-off; inactive = mostly below about 14%; also: read at 38.3 µM for the half of the compounds with a filed dose; 0% is about no effect
# Shiga toxin inh – blocks Shiga toxin action in Vero cells; 290,000 compounds, 9.2% hits; AID 2315; Vero cells, Shiga toxin protein synthesis inhibition reporter; inhibition, % at 38.7 µM; in the data active = inhibition mostly above about 28%, no sharp cut-off; inactive = mostly below about 43%; also: 0% is about no effect
# Pf growth 96h – P. falciparum growth inhibition at 96 hour, primary screen for plastid delayed-death inhibitors | AID 504834 | P. falciparum luciferase reporter growth, 96 h | 320,000 compounds, 6.9% hits | Potency, µM (highest dose often 28.7 µM), without a hit: at the top dose activity change, negative = inhibition, usual class: inhibitors; also: potency is read from the fitted curve at half-maximal effect; % is scaled to controls: 0 for no effect and ±100 for the full control effect
#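 Two parasite generations (96 h, 37 C, 5% CO2) of compound exposure in infected erythrocytes (0.05% parasitemia, 2% hematocrit). Luciferase-reporter P. falciparum; decreased luminescence indicates inhibited growth, aimed at apicoplast-acting delayed death.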
# SARS PLpro yeast – inhibitors of SARS-CoV papain-like protease in yeast | S. cerevisiae expressing SARS-CoV PLpro, growth rescue | 330,000 compounds, 0.19% hits | Potency, µM (top dose mostly 32.9 µM), inactives show at the top dose activity, positive = growth rescue, hits mostly activators; calls by dose curve; also: potency is read from the fitted curve at half-maximal effect; 0% is about no effect; nearly all actives have a fitted effect of over 55% in size
# * = called active by the depositor; i = inactive; ? = inconclusive; nt = not tested or not shown; + = active, no number. The list is not random: actives were taken first. Their share in the collection is about 21%. Unless noted, calls follow the shape of the dose curve; as a rule, active = well fitted inhibition curve with a large enough effect; inconclusive = small, poorly fitted or top-dose-only effect, or another doubt; inactive = no such curve, though single readings can be large or run the other way.
SMILES,NS1 inh,Pf growth 48h,Cycloheximide cs,Shiga toxin inh,Pf growth 96h,SARS PLpro yeast
CC1Cc2ccccc2N1CC(=O)NC(c1ccccc1)c1ccccc1 (stereo not drawn),4.5%,10.4µM*,-1.0,-10.6,6.57µM*,0.0%
Cc1ccc(Cn2cc(S(=O)(=O)c3ccc(C(C)C)cc3)c(=O)c3cc4c(cc32)OCO4)cc1,?,9.28µM*,7.3,-5.5,3.29µM*,-11.5%
CCOC(=O)C(C(=O)NCc1ccc(F)cc1)c1ncc(C(F)(F)F)cc1Cl (stereo not drawn),4.4%,?,16.8*,11.7,76.4%,2.6%
COC(=O)C1CCN(C(=O)COC(=O)c2cc(-c3ccccc3)nc3ccc(OC)cc23)CC1,nt,13.1µM*,nt,nt,?,-1.2%
Cc1ccc(Nc2nnc(SCc3cc(=O)n4ccsc4n3)s2)c(C)c1,-1.4%,6.57µM*,-4.3,-3.0,4.65µM*,-3.1%
COc1ccc(NC(NC(=O)c2ccc(OC)cc2)C(Cl)(Cl)Cl)cc1 (stereo not drawn),-2.2%,?,1.5,-18.8,4.15µM*,-1.2%
Cc1cccc2nc(CSc3nc4ccccc4o3)cn12,-24.1%,89.9%,49.3*,+,77.3%,-24.8%
O=C(O)c1ccc(Nc2nc3c(s2)CCCC3)cc1,3.7%,23.6%,-5.1,-31.9,19.1%,0.2%
CCOC(=O)c1[nH]c2ccccc2c1NC(=O)c1ccc(S(=O)(=O)N(C)C)cc1,9.8%,10.4µM*,-3.7,-19.8,10.4µM*,?
CCN(C(=O)COC(=O)c1nc(Cl)ccc1Cl)C1CCS(=O)(=O)C1 (stereo not drawn),nt,2.0%,nt,nt,8.7%,-1.7%
COc1cccc(C(=S)N2CCCC2)c1OC,5.4%,0.0%,1.6,2.5,?,1.7%
CC(=O)N1CN(C2CCCC2)Cc2c1sc1c2CCCC1,-3.6%,-16.9%,-1.2,-2.1,nt,0.4%
CCc1ccc(NC(=O)C(=O)N/N=C(\C)CC(=O)Nc2ccc(OC)cc2)cc1,-4.4%,66.1%,1.8,20.9,1.9%,-1.3%
CNS(=O)(=O)c1cccc(C(=O)OCC(=O)Nc2ccc(-c3nc4ccc(C)cc4s3)cc2)c1,2.0%,116.0%,44.5*,93.7*,95.6%,-0.1%
CCN(CC(=O)Nc1c(F)cccc1F)C(=O)C1CC1C (stereo not drawn),nt,10.8%,nt,nt,4.4%,2.1%
Cc1[nH]c2ccccc2c1N=Nc1ccc(F)cc1,nt,19.5%,18.9*,45.0,52.9%,-28.0%
O=C(c1ccc(Br)cc1)c1sc(N2CCOCC2)nc1-c1ccccc1,5.6%,?,1.5,-1.8,-23.4%,-0.9%
CCC1SC(C)C/C(=N/NC(N)=O)C1C (stereo not drawn),6.4%,10.2%,35.4*,17.2,12.8%,0.3%
O=C1CCC(/C=C/c2ccccc2)=NN1,nt,16.8%,17.2*,16.9,24.0%,-3.5%
CCOC(=O)c1ccc(NC(=O)Nc2ccon2)cc1,-66.2%,-1.2%,30.6*,66.2*,-3.3%,-1.0%
c1ccc(-c2nn[nH]n2)nc1,-3.5%,-0.7%,-2.2,-8.4,13.0%,-5.1%
O=C(CCn1c(=O)oc2ccccc21)Nc1cccc([N+](=O)[O-])c1,-4.2%,5.5%,5.5,-15.4,119.7%,2.0%
COc1cc(OC)cc(-c2nc3ccccc3s2)c1,-41.6%,171.5%,46.1*,72.1*,i,-8.6%
O=[N+]([O-])c1cccnc1S(=O)(=O)c1ccccc1,-83.3%,?,13.9,5.6,10.4µM*,-5.4%
COc1ccc(S(=O)(=O)N2CCOCC2)cc1NC(=O)CCc1nc2ccccc2c(=O)[nH]1,0.3%,16.4%,-0.7,15.4,-1.7%,-5.0%
SMILES,NS1 inh,Pf growth 48h,Cycloheximide cs,Shiga toxin inh,Pf growth 96h,SARS PLpro yeast
OC(CN1CCN(c2ccccc2F)CC1)c1ccc(F)cc1 (stereo not drawn),0.8%,?,9.9*,12.0,?,-0.5%
COc1ccc(CNC(=O)CN(c2ccc(C(C)C)cc2)S(=O)(=O)c2c(C)noc2C)cc1,11.8%,-14.0%,2.5,-2.7,?,2.1%
COc1ccccc1NS(=O)(=O)c1ccc(C(=O)NCC2(N(C)C)CCCCC2)cc1,nt,?,nt,nt,?,-0.1%
Cc1cc(C)nc(Nc2ccc(C)c([N+](=O)[O-])c2)n1,-0.2%,15.0%,17.1*,53.9*,43.4%,-1.0%
Cc1ccc(S(=O)(=O)c2nc(S(=O)(=O)c3ccc(C)cc3)c(NCc3ccco3)s2)cc1,9.3%,?,0.6,26.7,13.1µM*,2.8%
Cc1noc(C)c1S(=O)(=O)N(CC(=O)NC1CCC(C)CC1)c1ccc(C(C)C)cc1 (stereo not drawn),5.6%,10.4µM*,6.6,8.3,?,-0.1%
CN(C)c1ccc(/C=C2\N=C(C(C)(C)C)OC2=O)cc1,-0.6%,32.6%,7.2,-0.7,15.2%,-3.3%
Cc1nn(-c2ccc(F)cc2)c(Cl)c1/C=C1\C(=O)Nc2ccccc21,0.3%,-31.9%,4.0,-9.2,?,-9.6%
COc1ccc(C=O)cc1Cn1ccnc1C,-2.3%,0.0%,-4.5,-4.1,?,0.1%
Cc1ccn2cc(-c3cccc(NC(=O)C(C)C)c3)nc2c1,7.2%,21.6%,22.5*,34.6,21.0%,-0.6%
CCCCN(C)C(=O)c1cc2cc3cc(OC)ccc3nc2o1,nt,?,41.6*,62.7*,30.1%,-6.2%
COC(=O)c1cccc(CSC(=S)N2CCCC2)c1,6.3%,-2.1%,30.1*,36.2,22.2%,-3.1%
N#C/C(=C\c1c(F)cccc1Cl)C(=O)NC1CC1,6.4%,-15.6%,10.3,-11.8,13.1µM*,0.8%
O=C(c1ccco1)N1CCN(c2ncnc3c2nnn3Cc2ccccc2Cl)CC1,-24.8%,11.7µM*,8.2,-8.6,-24.0%,-18.7%
CCC(=O)NNc1ncnc2c1cnn2-c1cccc(C)c1,nt,7.1%,7.1,16.3,24.6%,0.9%
Cc1ccc(C)c(N2CC(C(=O)Nc3nccs3)CC2=O)c1 (stereo not drawn),-5.5%,9.6%,-2.4,-15.8,11.3%,5.0%
CCNC(=O)NC(=O)C(C)OC(=O)C1CCN(S(=O)(=O)c2ccc(C)c(C)c2)CC1 (stereo not drawn),7.3%,1.0%,-3.5,-4.5,8.7%,0.0%
O=C(COc1ccc(Br)cc1)NCCCN1CCCC1=O,nt,-5.1%,nt,nt,?,0.9%
CCOC(=O)C1CCCN(c2c(NCC3CCCO3)c(=O)c2=O)C1 (stereo not drawn),-3.7%,nt,-5.8,-7.5,-17.6%,-2.6%
Clc1ccc(COn2c(-c3ccccc3)nc3ccccc32)cc1,-86.9%,?,1.4,21.7,?,-19.2%
CCOc1ccc(CC(=O)C2=C(N3CCOCC3)CC(C)(C)CC2=O)cc1OCC,nt,-14.1%,-2.2,-8.4,6.57µM*,-0.5%
NC(=O)c1ccccc1NC(=O)CCCc1ccccc1,-14.6%,65.2%,20.1*,nt,8.2%,1.8%
O=C(CSc1nc(-c2ccccc2Cl)ns1)Nc1ccc2c(c1)OCO2,-2.1%,1.17µM*,15.2*,22.7,?,-22.0%
CCCCOC(=O)CSC1=C(C#N)C(c2cccnc2)C(C(=O)OCC)=C(c2ccccc2)N1 (stereo not drawn),nt,?,-2.3,-3.8,?,-0.3%
